Assay results from PubChem BioAssay AID1159580 (chemical genetic matrix, 2015).
Screen size: about 5,500 compounds; about 2,000 (36%) were called active. About 18% were inconclusive and are not listed. The list shows a part of the results. A number with no mark means an inactive call. Cut-off read from the data, not from the text of the source: active = normalized growth mostly below about 0.91 (no sharp cut-off); inconclusive = no clear call, values can overlap the other calls; inactive = mostly above about 0.92.

Assay: chemical genetic growth profiling, strain panel (AID 1159580);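 note: tested at 20 µM; growth read once vehicle control cultures reached saturation at 30 °C; 1 = growth at the plate median or of vehicle wells; lower values mean less growth of the strain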
Settings: S. cerevisiae deletion strains, growth OD

Q: Which results are given for CC1(C)C(=O)N(CCN2CCC(C(=O)c3ccc(F)cc3)CC2)c2ccccc21?
A: normalized growth (locus YAL013W, strain DEP1, active compounds read low): 0.998; normalized growth (locus YAL040C, strain CLN3, active compounds read low): 1.01; normalized growth (locus YCL061C, strain MRC1 (second series), active compounds read low): 0.999; normalized growth (locus YDR150W, strain NUM1, active compounds read low): 0.998; normalized growth (locus YDR363W, strain ESC2, active compounds read low): 0.992; normalized growth (locus YER002W, strain NOP16, active compounds read low): 1.01; normalized growth (locus YGR229C, strain SMI1, active compounds read low): 0.993; normalized growth (locus YNL128W, strain TEP1, active compounds read low): 1.03; normalized growth (locus YNL175C, strain NOP13, active compounds read low): 1.02; normalized growth (locus YNL197C, strain WHI3, active compounds read low): 1.02; normalized growth (locus YNL224C, strain SQS1, active compounds read low): 1.02; normalized growth (locus YNL322C, strain KRE1, active compounds read low): 1; normalized growth (locus YOR083W, strain WHI5 (second series), active compounds read low): 0.969; normalized growth (locus YPL055C, strain LGE1, active compounds read low): 0.982

Q: For CC1C(c2ccccc2)N(C)C(c2ccccc2)CC1(O)c1ccc(F)cc1 (stereo not given), which normalized growth (locus YAR019C, strain CDC15, active compounds read low) is on record?
A: Its normalized growth is 0.988.

Q: And the normalized growth (locus YBL105C, strain PKC1, active compounds read low)?
A: Its normalized growth is 0.991.

Q: What about the normalized growth (locus YBR135W, strain CKS1, active compounds read low) of the same molecule?
A: Its normalized growth is 0.99.

Q: What about the normalized growth (locus YBR136W, strain MEC1, active compounds read low) of the same molecule?
A: Its normalized growth is 0.994.

Q: What about the normalized growth (locus YBR160W, strain CDC28, active compounds read low) of the same molecule?
A: Its normalized growth is 0.995.

Q: And the normalized growth (locus YDL017W, strain CDC7, active compounds read low)?
A: Its normalized growth is 0.997.

Q: And the normalized growth (locus YDL028C, strain MPS1, active compounds read low)?
A: Its normalized growth is 1.

Q: And the normalized growth (locus YDL101C, strain DUN1, active compounds read low)?
A: The normalized growth was 0.986.

Q: And the normalized growth (locus YDL108W, strain KIN28, active compounds read low)?
A: The normalized growth was 1.01.

Q: What about the normalized growth (locus YDL132W, strain cdc53, active compounds read low) of the same molecule?
A: The normalized growth was 0.989.

Q: And the normalized growth (locus YDL214C, strain PRR2, active compounds read low)?
A: The normalized growth was 0.976.

Q: And the normalized growth (locus YDR052C, strain DBF4, active compounds read low)?
A: Its normalized growth is 0.995.

Q: What about the normalized growth (locus YDR054C, strain cdc34, active compounds read low) of the same molecule?
A: Its normalized growth is 0.993.

Q: And the normalized growth (locus YDR226W, strain ADK1, active compounds read low)?
A: Its normalized growth is 0.992.

Q: And the normalized growth (locus YDR477W, strain SNF1, active compounds read low)?
A: Its normalized growth is 0.992.

Q: And the normalized growth (locus YER123W, strain YCK3, active compounds read low)?
A: Its normalized growth is 0.934.

Q: And the normalized growth (locus YER133W, strain GLC7, active compounds read low)?
A: Its normalized growth is 0.995.

Q: And the normalized growth (locus YFL009W, strain cdc4, active compounds read low)?
A: Its normalized growth is 0.989.

Q: And the normalized growth (locus YFL029C, strain CAK1, active compounds read low)?
A: Its normalized growth is 0.99.

Q: And the normalized growth (locus YFR003C, strain YPI1, active compounds read low)?
A: Its normalized growth is 0.999.

Q: And the normalized growth (locus YFR019W, strain FAB1, active compounds read low)?
A: The normalized growth was 0.996.

Q: What about the normalized growth (locus YFR028C, strain CDC14, active compounds read low) of the same molecule?
A: Its normalized growth is 0.984.

Q: What about the normalized growth (locus YGR040W, strain KSS1, active compounds read low) of the same molecule?
A: Its normalized growth is 0.997.

Q: What about the normalized growth (locus YGR052W, strain FMP48, active compounds read low) of the same molecule?
A: Its normalized growth is 1.11.

Q: And the normalized growth (locus YGR092W, strain DBF2, active compounds read low)?
A: Its normalized growth is 0.968.

Q: And the normalized growth (locus YHR030C, strain SLT2, active compounds read low)?
A: Its normalized growth is 1.26 [resistant] (active).

Q: And the normalized growth (locus YHR079C, strain IRE1, active compounds read low)?
A: Its normalized growth is 1.14.

Q: What about the normalized growth (locus YHR082C, strain KSP1, active compounds read low) of the same molecule?
A: Its normalized growth is 1.13.

Q: What about the normalized growth (locus YHR205W, strain SCH9, active compounds read low) of the same molecule?
A: The normalized growth was 0.979.

Q: What about the normalized growth (locus YIL147C, strain SLN1, active compounds read low) of the same molecule?
A: The normalized growth was 1.

Q: What about the normalized growth (locus YJL095W, strain BCK1, active compounds read low) of the same molecule?
A: The normalized growth was 1.1.

Q: What about the normalized growth (locus YJL128C, strain PBS2, active compounds read low) of the same molecule?
A: Its normalized growth is 0.952.

Q: What about the normalized growth (locus YJL157C, strain FAR1, active compounds read low) of the same molecule?
A: The normalized growth was 0.972.

Q: What about the normalized growth (locus YJR016C, strain ILV3, active compounds read low) of the same molecule?
A: The normalized growth was 0.989.

Q: What about the normalized growth (locus YJR066W, strain TOR1 (second series), active compounds read low) of the same molecule?
A: Its normalized growth is 0.983.

Q: What about the normalized growth (locus YJR066W, strain TOR1, active compounds read low) of the same molecule?
A: Its normalized growth is 1.13.

Q: What about the normalized growth (locus YKL048C, strain ELM1, active compounds read low) of the same molecule?
A: The normalized growth was 0.982.

Q: And the normalized growth (locus YKL067W, strain YNK1, active compounds read low)?
A: Its normalized growth is 0.98.

Q: And the normalized growth (locus YKL101W, strain HSL1, active compounds read low)?
A: The normalized growth was 0.99.

Q: What about the normalized growth (locus YKL193C, strain SDS22, active compounds read low) of the same molecule?
A: Its normalized growth is 0.994.

Q: What about the normalized growth (locus YKL203C, strain TOR2, active compounds read low) of the same molecule?
A: Its normalized growth is 1.06.

Q: And the normalized growth (locus YLR113W, strain HOG1, active compounds read low)?
A: Its normalized growth is 1.04.

Q: What about the normalized growth (locus YLR133W, strain CKI1, active compounds read low) of the same molecule?
A: Its normalized growth is 0.98.

Q: What about the normalized growth (locus YLR403W, strain SFP1, active compounds read low) of the same molecule?
A: Its normalized growth is 0.99.

Q: What about the normalized growth (locus YML070W, strain DAK1, active compounds read low) of the same molecule?
A: The normalized growth was 0.973.

Q: What about the normalized growth (locus YMR001C, strain CDC5, active compounds read low) of the same molecule?
A: Its normalized growth is 0.982.

Q: What about the normalized growth (locus YMR205C, strain PFK2 (second series), active compounds read low) of the same molecule?
A: Its normalized growth is 0.989.

Q: What about the normalized growth (locus YMR277W, strain FCP1, active compounds read low) of the same molecule?
A: Its normalized growth is 0.997.

Q: And the normalized growth (locus YNL006W, strain LST8, active compounds read low)?
A: Its normalized growth is 0.977.

Q: And the normalized growth (locus YNL020C, strain ARK1, active compounds read low)?
A: Its normalized growth is 0.984.

Q: And the normalized growth (locus YNL161W, strain CBK1, active compounds read low)?
A: Its normalized growth is 1.

Q: What about the normalized growth (locus YNL183C, strain NPR1, active compounds read low) of the same molecule?
A: The normalized growth was 1.14.

Q: What about the normalized growth (locus YNL207W, strain RIO2, active compounds read low) of the same molecule?
A: Its normalized growth is 0.999.

Q: What about the normalized growth (locus YNL222W, strain SSU72, active compounds read low) of the same molecule?
A: Its normalized growth is 0.99.

Q: What about the normalized growth (locus YNL307C, strain MCK1 (second series), active compounds read low) of the same molecule?
A: Its normalized growth is 0.987.

Q: What about the normalized growth (locus YOL078W, strain AVO1, active compounds read low) of the same molecule?
A: Its normalized growth is 0.992.

Q: What about the normalized growth (locus YOL136C, strain PFK27, active compounds read low) of the same molecule?
A: The normalized growth was 0.99.

Q: What about the normalized growth (locus YOR061W, strain CKA2, active compounds read low) of the same molecule?
A: Its normalized growth is 0.972.

Q: What about the normalized growth (locus YOR119C, strain RIO1, active compounds read low) of the same molecule?
A: Its normalized growth is 1.04.

Q: What about the normalized growth (locus YOR231W, strain MKK1, active compounds read low) of the same molecule?
A: Its normalized growth is 1.1.

Q: And the normalized growth (locus YOR329C, strain SCD5, active compounds read low)?
A: The normalized growth was 0.992.

Q: What about the normalized growth (locus YPL031C, strain PHO85, active compounds read low) of the same molecule?
A: The normalized growth was 0.984.

Q: And the normalized growth (locus YPL153C, strain RAD53, active compounds read low)?
A: Its normalized growth is 0.983.

Q: What about the normalized growth (locus YPL204W, strain HRR25, active compounds read low) of the same molecule?
A: The normalized growth was 1.

Q: And the normalized growth (locus YPL209C, strain IPL1, active compounds read low)?
A: Its normalized growth is 1.

Q: What about the normalized growth (locus YPL256C, strain CLN2, active compounds read low) of the same molecule?
A: Its normalized growth is 1.1.

Q: And the normalized growth (locus YPR025C, strain CCL1, active compounds read low)?
A: The normalized growth was 0.995.

Q: And the normalized growth (locus YPR106W, strain ISR1, active compounds read low)?
A: Its normalized growth is 0.999.

Q: And the normalized growth (locus YPR111W, strain DBF20, active compounds read low)?
A: The normalized growth was 0.99.

Q: And the normalized growth (strain NNK1, active compounds read low)?
A: The normalized growth was 0.998.

Q: What about the normalized growth (strain TSCII, active compounds read low) of the same molecule?
A: Its normalized growth is 0.987.
